# ChEMBL document CHEMBL1157539, “Thousands of chemical starting points for antimalarial lead identification” (Nature, 2010)
# Key:
# Format in all cases: functional
# Plasmodium falciparum [1] = assay: GSK_TCMDC: Inhibition of Plasmodium falciparum 3D7 in whole red blood cells, using parasite LDH activity as an index of growth. Test compounds present at 2uM
# Plasmodium falciparum [2] = assay: GSK_TCMDC: Inhibition of Plasmodium falciparum Dd2 in whole red blood cells, using parasite LDH activity as an index of growth. Test compounds present at 2uM
# HepG2 = assay: GSK_TCMDC: Percent inhibition of human HepG2 cell line. Test compounds present at 10uM.
Compound,Inhibition (Plasmodium falciparum [1]) [%],Inhibition (Plasmodium falciparum [2]) [%],Inhibition (HepG2) [%]
COC(=O)c1c(C#N)c(OC)cc(O)c1CSC[C@H](Nc1nc(-c2ccc([N+](=O)[O-])cc2)cs1)C(=O)NCCN1CCCCC1,85,88,5
COC(=O)C(c1ccc(NC(=O)[C@H](CC(C)C)NC(=O)OC(C)(C)C)cc1)c1ccc(NC(=O)[C@H](CC(C)C)NC(=O)OC(C)(C)C)cc1,94,42,0
COc1ccc2nccc(N3CCC(NCc4ccc5c(n4)NC(=O)CS5)CC3)c2n1,100,63,14
CCc1cccc(OCC2CCCN(c3ccc(C(=O)NC4CC4)cn3)C2)c1 (configuration not stated),94,73,0
Cc1cc(NCCC(=O)Nc2ccccc2)nc(NCc2ccccc2C)n1.O=C(O)C(F)(F)F,100,57,6
Cc1c(C(=O)C2CC2CN2CCC(N3CCCCC3)CC2)sc2ccccc12 (configuration not stated),94,19,35
CCCc1ccccc1OCC(O)CN(C1CCCC1)C1CCCC1.Cl (configuration not stated),97,97,49
Nc1c2ccccc2nc2cc(C(F)(F)F)ccc12,100,49,8
O=C(/C=C/c1ccc(Cl)c(Cl)c1)NCCCCCN1CCC(C(=O)Nc2cccc(Cl)c2)CC1,100,0,48
CCOC(=O)c1cnc2c(C(F)(F)F)cccc2c1Nc1ccc(O)cc1,96,67,0
NC1=NC(c2ccccc2)(c2ccccc2)C(=O)N1CCOc1ccccc1,90,57,42
CN(C)c1ccnc2ccc(NC(=O)Nc3ccnc4ccccc34)cc12,100,99,15
Cc1cc(NC(=O)c2ccco2)ccc1OC1CCN(Cc2ccc(F)cc2)CC1.O=C(O)C(F)(F)F,96,93,4
Cc1nc(-c2cccc(C(F)(F)F)c2)n2nc(Nc3ccc(OCCN4CCCC4)cc3)ncc12,99,29,30
Cn1cccc1CCNCc1ccc(-c2cccc(-c3nc4cc(F)ccc4[nH]3)c2)cc1.O=C(O)C(F)(F)F,93,43,0
COc1ccc(NC(=O)Nc2cccc(-c3ccc(-c4nc5cc(C(F)(F)F)ccc5[nH]4)cc3)c2)cc1,100,29,46
CCC[C@@H]([C@@H](CC1CCCCC1)C(=O)N[C@H](C(=O)Nc1nccs1)C(C)(C)SCCOCCOCC)N(O)C=O,100,97,40
CCN(CC)CCCNc1ncc2c(-c3ccc(NC(=O)Nc4cc(C(F)(F)F)ccc4F)c(F)c3)nn(C)c2n1.O=C(O)C(F)(F)F,94,68,100
CN1CCC[C@H]1COc1ccc(CN2CC[C@H](NC(=O)c3ccc(Cl)c(Cl)c3)C2)c2ccccc12.O=C(O)C(F)(F)F,100,98,47
CCN(CC)CCN(Cc1ccc(-c2ccc(C(F)(F)F)cc2)cc1)C(=O)c1ccc(-c2ccc(C#N)cc2)cc1,89,31,38

Compound,Inhibition (Plasmodium falciparum [1]) [%],Inhibition (Plasmodium falciparum [2]) [%],Inhibition (HepG2) [%]
Cc1cc(N(C)C2CCN(C)C2)nc(Nc2ccc(Cl)cc2)n1 (configuration not stated),100,88,8
CCN1CCC(N(Cc2ccc(-c3ccc(C(F)(F)F)cc3)cc2)C(=O)Cn2c(CCc3cccc(F)c3F)cc(=O)c3c2CCC3)CC1.O=C(O)C(O)C(O)C(=O)O,89,85,49
Nc1nc(N)c2c(ccc3c2ncn3Cc2ccccc2)n1,96,96,71
CCCCN(CCCC)Cc1cc(Nc2ccnc3cc(Cl)ccc23)ccc1O.Cl,100,87,67
CC(C)(c1ccccc1)c1ccc(O)c(CN2CCOCC2)c1,99,88,0
COc1cc(Cc2cnc(N)nc2N)cc(OCCCc2cc(OCc3ccccc3)no2)c1OC,86,4,30
O=C(Nc1cccc(CN2CCN(C(=O)c3ccccc3)CC2)c1)c1cccs1.O=C(O)C(F)(F)F,95,97,15
CC(C)Cn1c(N)cc(=O)n(C)c1=O,100,0,3
COc1ccc(-c2cccc(NC(=O)c3cccc(Cl)c3)c2)cc1CNC(C)C.O=C(O)C(F)(F)F,100,8,15
CCC(CC)N1CCN(CC(=O)Nc2ccc([N+](=O)[O-])cc2C(=O)Nc2cccc(OC)c2)CC1,100,35,35
N#Cc1cccc(C(=O)NC2CCN(c3ccnc(Nc4ccc(F)cc4)n3)C2)c1 (configuration not stated),98,91,4
CCCCCN1CCC(NC(=O)c2ccc(C(=O)Nc3ccc(C(C)C)cc3)cc2)C1.O=C(O)C(F)(F)F (configuration not stated),95,17,38
O=C(/C=C/c1ccc(Cl)c(Cl)c1)NCCCCCN1CCCC(c2c[nH]c3ccccc23)C1 (configuration not stated),99,22,25
CCOC(=O)c1cn(CC)c2cc(N3CCCCCC3)c(F)cc2c1=O,94,89,0
Nc1nccc2ccc(-c3cccc(O)c3)cc12,95,71,43
CC1=C(C(=O)Nc2cc3cn[nH]c3cc2F)C(c2ccc(Cl)c(NS(C)(=O)=O)c2)CC(=O)N1 (configuration not stated),88,98,2
CCCCCCNCc1c(O)ccc2c(CNCCCCCC)c(O)ccc12.Cl,100,100,22
O=C(Cc1c[nH]cn1)Nc1ccc(-c2ccc(-c3nc4cc(F)ccc4[nH]3)cc2)cc1,100,91,39
COc1cccc(CCc2c(CCNCCCCCCNCCc3ccccc3)ccc(OC)c2OC)c1.Cl,100,69,100
